In PubChem BioAssay AID463195 (Sanford-Burnham Center for Chemical Genomics, 2010):
Hit rate of the full screen: of about 330,000 compounds, about 4,600 (1.4%) were called active. The list comes from a sample in which actives are over-represented; it also holds similar structures and randomly drawn compounds. Unmarked numbers belong to inactive results.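 How the source made its calls: active means inhibition of 40% or more at the single tested concentration; inactive means the rest.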

Assay: growth inhibitors of isogenic TIM10 control yeast, primary screen, counter-screen for tim10-1 yeast inhibitor project, luminescence, uHTS (AID 463195);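 further: wild-type TIM10 isogenic control strain grown at permissive 25 °C; 0% = DMSO yeast wells and 100% = minimal medium wells without yeast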
Conditions: S. cerevisiae TIM10 strain growth, BacTiter-Glo luminescence, 24 h; at 10 µM; stronger effect = higher value

SMILES | inhibition
Cc1cc(Nc2ccccc2)n(C(=O)c2ccc(N)cc2)n1 | 57.7% (active)
CCN(CC)S(=O)(=O)c1ccc(-c2cn3ccc(C)cc3n2)cc1 | 11.7%
CCC(C)(C)n1nnnc1C(c1cccs1)N1CCN(c2nc3ccccc3s2)CC1 (stereo not drawn) | 37.8%
O=C(CSc1ccc(-c2ccco2)nn1)Nc1cccc(F)c1 | 6.71%
N=c1n(Cc2ccc(Cl)cc2)c2ccccc2n1CC(O)c1ccco1 (stereo not drawn) | 4.4%
Cc1ccccc1N1CCN(C2CCCN(C(=O)c3ocnc3C)C2)CC1 (stereo not drawn) | -0.332%
O=C(Nc1nnc(CCOCCOCCc2nnc(NC(=O)c3ccco3)s2)s1)c1ccco1 | -7.13%
O=[N+]([O-])c1ccccc1S(=O)(=O)Nc1cccc2cccnc12 | 44.6% (active)
COC(=O)c1cc(=O)n(-c2c(Cl)cc(C(F)(F)F)cc2Cl)[nH]1 | -4.96%
CCCC1(C(=O)OCC)NC(c2ccc(N(C)C)cc2)C2C(=O)N(c3ccc4c(c3)OCCO4)C(=O)C21 (stereo not drawn) | 4.95%
CCN(Cc1ccccc1)S(=O)(=O)c1cc2c3c(c1)CCN3C(=O)CC2 | -18.1%
COc1ccc(C(=O)CCC(=O)Nc2ccc(Cl)cc2)cc1 | -25.2%
COC(=O)CN1C(=O)C(C)(C)Oc2ccc(C(=O)Nc3cccc(OC)c3)cc21 | -1.11%
O=C(Nc1ccccc1Cl)/C(Cl)=C(\Cl)S(=O)c1ccccc1 (stereo not drawn) | 86.7% (active)
c1ccc(-c2nc(NCc3ccco3)c3ccccc3n2)cc1 | 49.9% (active)
Cc1ccc(C(C[N+](=O)[O-])c2c(C)cc3ccccn23)cc1 (stereo not drawn) | 21.6%
O=C(N/N=C/c1cccc(OCc2ccccc2)c1)c1ccc(Br)o1 | 26.3%
CC1CCN(C(=S)c2cccc([N+](=O)[O-])c2)CC1 | 1.4%
C/C(CC(=O)Nc1cccc(C(F)(F)F)c1)=N\NC(=O)C(=O)NCC(C)C | 10.5%
O=C(CCC(=O)N1CCN(S(=O)(=O)c2ccccc2)CC1)NC1CCCc2ccccc21 (stereo not drawn) | 8.6%
CC1(C)CC(=O)C=C(NCCN2CCNCC2)C1 | 5.33%
CSC1=NCCN1C(=O)Cc1cccc2ccccc12 | 4.36%

SMILES | inhibition
Cc1ccc(N(C(=O)c2sc(C)nc2C)C(C(=O)NC(C)(C)C)c2ccncc2)cc1 (stereo not drawn) | -2.14%
Cc1nnc(SC(C(=O)Nc2cc(Cl)cc(Cl)c2)c2ccccc2)[nH]c1=O (stereo not drawn) | 14.3%
CC(C)COc1ccc(C(=O)OCC(=O)NCCC2=CCCCC2)cc1 | 11.3%
Cc1nnnn1/C(=C\c1ccccc1)C(=O)OCC(=O)N1CC2(C)CC1CC(C)(C)C2 (stereo not drawn) | 62.3% (active)
Cc1cccc(NC(=O)CN2CCN(CC(=O)NCC3(N4CCCCC4)CCCCC3)CC2)c1C | -26%
c1ccc(C2=Nc3cccc4cccc(c34)N2)cc1 | 42.2% (active)
COc1ccc(C(=O)Nc2ccc(-n3nncc3C(C)(C)C)cc2)cc1 | 53.1% (active)
O=C(Cn1nc(CNc2ccc(Cl)cc2)[n+]2c1CCCCC2)c1ccc(Cl)cc1 | -4.18%
CC(=O)c1ccc(NC(=S)NC(=O)CC(C)C)cc1 | 28.8%
O=C(CN1CCN(C(=O)c2cccc(F)c2)CC1)Nc1ccccc1F | -0.2%
O=C(Nc1ccc(Cl)cc1)OCc1cc(-c2ccccc2)on1 | 6.71%
COc1cccc(N(C(=O)c2ccn[nH]2)C2(C(=O)Nc3c(C)cccc3C)CCCCC2)c1 | 17.6%
COc1ccc2[nH]cc(/C=C(/C#N)S(=O)(=O)c3ccccc3)c2c1 | 54.5% (active)
COc1ccc(CN2CCC(n3nccc3NC(=O)CCCc3ccccc3)CC2)cc1C | 4.88%
O=C(Nc1ccc2c(c1)CCC2)c1ccc(Br)s1 | 61.4% (active)
O=C(Cc1ccccc1)NC(=S)Nc1ccc(N2CCCCC2)cc1 | 40.2% (active)
CCOC(=O)NC(=O)/C(C#N)=C\c1ccccc1 | 15.6%
O=C(Cn1c(N2CCN(C/C=C/c3ccccc3)CC2)nc2ccccc21)c1ccccc1 | 30.9%
O=C(CCN1CCN(c2ccccc2)CC1)NNC(=S)Nc1ccccc1 | 1.6%
COc1ccc(NS(=O)(=O)c2ccc(F)cc2F)cn1 | -5.52%
CCOc1ccccc1NC(=S)NC(=O)CCc1ccccc1 | 11.7%
C[C@@H](NC(=O)OC(C)(C)C)c1nnc(S(=O)(=O)Cc2ccccc2)o1 | 40.3% (active)

SMILES | inhibition
CCOC(=O)C1=C(CSc2nccn2C)NC(=O)NC1c1ccc(OC)cc1 (stereo not drawn) | 9.58%
CCCN(CCC)C(=S)Nc1cc(C(=O)OC)ccc1C(=O)OC | -3.94%
COc1cccc(C(C(=O)NC2CCCC2)N(C(=O)c2ccco2)c2cccc(C(C)=O)c2)c1OC (stereo not drawn) | 11.8%
Cc1nc(NNC(=O)c2ccccc2)cc(-c2ccccc2)n1 | 10.7%
COc1cccc(NC(=S)N(CCc2c(C)[nH]c3ccccc23)Cc2ccco2)c1 | 15.9%
CSc1nnc2ccc(-c3ccc(C)cc3)nn12 | 7.14%
c1ccc(-c2cn3c(n2)CCc2ccc4cccnc4c2-3)cc1 | 43.3% (active)
CC(=O)Nc1ccc(S(=O)(=O)Nc2ccc(N3CCCCC3)cc2)cc1 | -2.15%
COc1ccc(C2CC(=O)Oc3ccc(C(C)(C)C)cc32)cc1 (stereo not drawn) | -0.738%
Cc1ccc(C)c(NC2=NCC(=O)N2c2ccc3c(c2)OCCO3)c1 | 2.39%
COC(=O)[C@]1(C)N[C@H](CN(C)C(=O)c2ccc(C(C)(C)C)cc2)[C@@H]2C(=O)N(C)C(=O)[C@@H]21 | 3.29%
CN(C)CCCN(C(=O)c1ccc(S(=O)(=O)N2CCCCCC2)cc1)c1nc2ccc(Br)cc2s1 | 34.5%
CCc1sc(C(=O)N2CCN(CC(=O)Nc3cccc(F)c3)CC2)cc1C | 60.2% (active)
CC(C)n1c(O)c(N=Nc2ccccn2)c2ccccc21 | 3.1%
Cc1ccc(Nc2cc(=O)n(C3CCCCC3)c(=O)[nH]2)cc1C | 4.8%
COc1ccc(N2CCN(C(=O)/C(C#N)=C/c3ccccc3)CC2)cc1 | 36%
CCOC(=O)c1cc(C(=O)Nc2ccc(S(=O)(=O)Nc3ccc(OC)cc3)cc2)nn1C | 8.95%
O=C1[C@@H](c2ccccc2)[C@@H](c2ccccc2)N1c1cccnc1 | 63.5% (active)
COc1cccc(NC(=O)COC(=O)CCOc2ccccc2OC)c1 | 30%
C=CC1C(OC2OC(CO)C(O)C(O)C2O)OC=C(C(=O)OC)C1CC1CC(=O)CC(CC(=O)CCc2ccc(O)cc2)O1 (stereo not drawn) | -2.71%
O=S(=O)(ON(c1ccccc1)S(=O)(=O)c1ccccc1)c1ccccc1 | 45.9% (active)
CCOC(=O)C1(C)NC(c2ccco2)C2C(=O)N(c3ccccc3)C(=O)C21 (stereo not drawn) | -0.047%

SMILES | inhibition
CSCCC(NC(=O)c1ccccc1)C(=O)N1CCCCCCC1 (stereo not drawn) | 2.09%
CCc1ccccc1NC1c2ccccc2C(=O)N1c1cccnc1 (stereo not drawn) | -1.26%
S=c1[nH]nc(CSCc2ccc(Cl)cc2Cl)n1-c1ccccc1 | 38.8%
Cc1ccc2c(N)c(C(=O)c3ccccc3)sc2n1 | 36.2%
O=C(NCc1ccco1)c1ccc(Cn2c(=O)c3sccc3n(Cc3ccc(F)cc3)c2=O)cc1 | 2.56%
CC(=O)Nc1ccc(C(=O)N(C2=NC(C)CS2)c2ccc(Cl)cc2)cc1 (stereo not drawn) | 20.1%
CCOC(=O)c1cnc2ccc(F)cc2c1Nc1ccc2c(c1)OCCO2 | 37.4%
CN(CC(=O)Nc1ccc(OC(F)F)cc1)S(=O)(=O)/C=C/c1ccccc1 | 15.2%
O=C(CN1CCN(C(=O)C2CCCO2)CC1)Nc1c(Cl)cccc1Cl (stereo not drawn) | -3.56%
O=C(OCCOCn1cc(Br)c(=O)[nH]c1=O)c1ccccc1 | -12.6%
CC(=O)c1cccc(NC(=S)N2CCN(S(C)(=O)=O)CC2)c1 | 13%
Cc1ccc(S(=O)(=O)n2nc(OC(=O)C(C)(C)C)cc2N)cc1 | 17.1%
CN(C)c1ccnc2sc(C(=O)c3ccccc3)c(N)c12 | 40.4% (active)
COC(=O)c1sc(-c2ccc(C(C)(C)C)cc2)cc1NC(=O)/C=C/C(=O)O | -5.28%
Cc1cc(N/N=C\c2ccc(Br)cc2)nc(-n2nc(C)cc2C)n1 | 28.7%
O=C(CCN1CCc2ccccc2C(O)(c2ccccc2)C1)c1ccc2c(c1)OCCO2 (stereo not drawn) | 47.8% (active)
COc1cc(NS(=O)(=O)c2ccc3ccccc3c2)c2ncccc2c1 | 9.71%
CC1(c2ccccc2)CC(C)(C)N(C(=O)c2cc([N+](=O)[O-])cc([N+](=O)[O-])c2)c2ccccc21 (stereo not drawn) | -3.92%
O=C(Nc1cc(S(=O)(=O)Nc2ccc(Cl)cc2)ccc1O)c1ccc(F)cc1F | -2.9%
Cc1ccoc1C(=O)Nc1cccc(Oc2ccccc2)c1 | 55.2% (active)
COc1ccc(C(=O)Nc2cc(C)c(NC(=O)c3ccccc3OC)cn2)cc1 | 14.6%
C=C(C)c1cccc(C(C)(C)NC(=O)N2CCN(c3ncccn3)CC2)c1 | 3.72%
